RGS8-Gao reg = RGS8-Galphao binding modulators, primary screen, biochemical, multiplexed bead flow cytometry | response (percent of control binding), % at 10 µM | actives lie on both sides | AID 1423, 2008 | actives 0.34% (n = 220,000) | Guanine nucleotide-binding protein G(o) subunit alpha (Homo sapiens), P09471; in the data active = response below about 60% or above about 140%; inactive = in between;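 note: Galphao activated as the GDP aluminium fluoride complex binding bead-coupled RGS8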
Target sequence (P09471 whole entry, looked up): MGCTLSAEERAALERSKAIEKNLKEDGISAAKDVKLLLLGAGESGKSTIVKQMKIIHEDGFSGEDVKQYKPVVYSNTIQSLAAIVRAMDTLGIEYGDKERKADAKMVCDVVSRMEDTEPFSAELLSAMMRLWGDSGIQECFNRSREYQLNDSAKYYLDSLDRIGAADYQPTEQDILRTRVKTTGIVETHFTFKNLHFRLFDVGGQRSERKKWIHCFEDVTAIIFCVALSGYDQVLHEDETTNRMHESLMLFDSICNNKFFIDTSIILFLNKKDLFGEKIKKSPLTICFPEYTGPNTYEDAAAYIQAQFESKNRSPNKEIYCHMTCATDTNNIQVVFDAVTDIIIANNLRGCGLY
Avidin fluor = green autofluorescence of compounds with avidin beads – biophysical, 488/530 nm, flow cytometry, artefact control, profiling panel | fluorescence (KMESF) at 10 µM | AID 1775, 2009 | compound fluorescence 488/530 nm; stronger effect = higher value | actives 0.38% (n = 220,000); in the data active = fluorescence above about 47
GSH bead fluor = compound fluorescence on glutathione beads, profiling panel, artefact control, biophysical, 488/530 nm, flow cytometry; GSH beads flow cytometry, compound fluorescence 488/530 nm; stronger effect = higher value; fluorescence (KMESF) at 10 µM; actives 0.25% (n = 190,000); AID 1776, 2009; in the data active = fluorescence above about 89;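 note: glutathione beads carrying GST-tagged Bcl family fusion proteins plus one bare bead set; values are compound well signal with DMSO vehicle wells as background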
RGS16-Gao = modulators of RGS16 binding to Galphao, primary screen, biochemical, human proteins, multiplexed bead flow cytometry; Regulator of G-protein signaling 16 (Homo sapiens) + Guanine nucleotide-binding protein …; bead-based flow cytometry RGS16-Galphao binding, fluorescence; actives lie on both sides; binding response (% of control), % at 10 µM; actives 0.38% (n = 220,000);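 note: Galphao activated by GDP with aluminum fluoride before binding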
RGS4-Gao reg = modulators of RGS4 binding to Galphao, primary screen, biochemical, multiplexed bead flow cytometry | binding response (% of control), % at 10 µM | actives 0.33% (n = 220,000) | Guanine nucleotide-binding protein G(o) subunit alpha (Homo sapiens), P09471 | actives lie on both sides; in the data active = binding response below about 49% or above about 150%; inactive = in between;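 note: fluorescent Galphao activated with aluminum fluoride binding bead-coupled RGS4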
RGS7-Gao reg = RGS7-Galphao binding modulators, primary screen, biochemical, multiplexed bead flow cytometry | actives lie on both sides | binding response (% of control), % at 10 µM | actives 0.35% (n = 220,000) | Guanine nucleotide-binding protein G(o) subunit alpha (Homo sapiens), P09471; in the data active = binding response below about 49% or above about 150%; inconclusive = no clear call, values can overlap the other calls; inactive = in between;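 note: fluorescent Galphao held in activated GDP-AlF4 state binding bead-coupled RGS7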
RGS4-Gao HTS = modulators of RGS–Galpha-o binding, primary screen, biochemical, multiplexed beads, flow cytometry, RGS4/7/8/16/19; shares compounds with RGS16-Gao; multiplexed bead flow cytometry; RGS4–Galpha-o binding response, % at 10 µM; actives 99% (n = 1,600);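 note: fluorescently labeled Galpha-o bound to GDP with aluminium fluoride binding biotinylated RGS beads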
Target sequence (P09471 whole entry, looked up): as above
Target sequence (P49798 whole entry, looked up): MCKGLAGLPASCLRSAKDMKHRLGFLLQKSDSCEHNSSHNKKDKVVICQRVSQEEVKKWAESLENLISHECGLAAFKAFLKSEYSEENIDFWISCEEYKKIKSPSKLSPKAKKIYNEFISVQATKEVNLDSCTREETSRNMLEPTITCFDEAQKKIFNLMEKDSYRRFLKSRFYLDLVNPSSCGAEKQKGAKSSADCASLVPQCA
Avidin counter = disruption of biotin probe capture by avidin, counter-screen for RGS protein interaction modulators, biochemical, flow cytometry, bead-based | shares compounds with RGS16-Gao | streptavidin beads, fluorescein-biotin binding | inhibition, % at 10 µM | 1,700 tested, under 10 active | AID 1783, 2009;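 active = inhibition above 50%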;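 note: median green fluorescence of gated singlet beads compared with DMSO control wells; 0% = DMSO wells and 100% = complete loss of bead fluorescence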
RGS8-Gao single = RGS8-Galphao binding modulators, confirmation, biochemical, multiplexed bead flow cytometry, single concentration; binding response (% of control), % at 10 µM; bead-based flow cytometry RGS8-Galphao binding, fluorescence; actives lie on both sides; shares compounds with RGS16-Gao; AID 1836, 2009; actives 3% (n = 1,700); in the data active = binding response below about 72% or above about 130%; inactive = in between;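 note: Galphao activated as GDP AlF4 complex before binding bead RGS8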
RGS7-Gao confirm = RGS7-Galphao binding modulators, confirmation, biochemical, multiplexed bead flow cytometry, single concentration | actives 7.8% (n = 1,700) | bead-based flow cytometry RGS7-Galphao binding; actives lie on both sides | shares compounds with RGS16-Gao | response (percent of control binding), % at 10 µM | AID 1837, 2009; in the data active = response below about 75% or above about 130%; inactive = in between;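 note: fluorescent Galphao activated with GDP and aluminum fluoride binding bead-coupled RGS7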
RGS16-Gao conf = modulators of RGS16-Galphao protein binding, confirmation, biochemical, single concentration, multiplexed bead flow cytometry; shares compounds with RGS16-Gao; bead-based flow cytometry; actives lie on both sides; response (% of control binding), % at 10 µM; actives 4% (n = 1,700); in the data active = response below about 74% or above about 130%; inactive = in between;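 note: Galphao activated as the GDP aluminium fluoride complex binding bead-coupled RGS16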
RGS4-Gao confirm = modulators of RGS4-Galphao protein binding, confirmation, biochemical, single concentration, multiplexed bead flow cytometry; actives 4% (n = 1,700); AID 1840, 2009; actives lie on both sides; binding response (% of control), % at 10 µM; shares compounds with RGS16-Gao; in the data active = binding response below about 74% or above about 130%; inactive = in between
RGS19-Gao single = regulators of RGS19-Galphao binding, confirmation, biochemical, single point, multiplexed bead flow cytometry; response (percent of control binding), % at 10 µM; shares compounds with RGS16-Gao; bead-based flow cytometry RGS19-Galphao binding; actives lie on both sides; actives 5% (n = 1,700); in the data active = response below about 50% or above about 160%; inactive = in between;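 note: 100% = no compound control and 0% = blank background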
Numbers without * were called inactive; ? = inconclusive; . = not tested or not shown; [ ] = remark or other dose. A selection: hits, their analogues and other compounds. The true share with any hit is near 1.2%. Unless noted, the rule behind the calls is not given here.

SMILES	RGS8-Gao reg	Avidin fluor	GSH bead fluor	RGS16-Gao	RGS4-Gao reg	RGS7-Gao reg	RGS4-Gao HTS	Avidin counter	RGS8-Gao single	RGS7-Gao confirm	RGS16-Gao conf	RGS4-Gao confirm	RGS19-Gao single
O=C1NC(c2cccnc2)Nc2sc3c(c21)CCCC3 (stereo not drawn)	71.8	4	29	22.7*	85.9	94.2	85.9*	-2.8	101.0	98.1	100.2	99.4	94.2
CC(C)N1CC=C(c2c[nH]c3ccccc23)CC1	96.0	22	19	97.5	95.3	98.1	.	.	.	.	.	.	.
CCCCS(=O)(=O)N1CCN(C(=N)N[N+](=O)[O-])CC1	99.1	6	20	102.8	99.8	95.4	.	.	.	.	.	.	.
O=C1C2CCN(CC2)C1Cc1ccc(OCc2ccccc2)cc1 (stereo not drawn)	102.5	9	18	98.0	102.5	?	.	.	.	.	.	.	.
COC(=O)c1ccc(CN2CCN(Cc3ccccc3)CC2)cc1	99.3	27	11	101.4	103.7	100.8	.	.	.	.	.	.	.
O=c1[nH]c(=S)[nH]c(O)c1N=Nc1ccc(S(=O)(=O)N2CCOCC2)cc1	0.7*	-4	.	-19.4*	-35.5*	?	.	-1.2	99.0	98.3	99.1	99.1	88.8
CN1CN(c2cccc([N+](=O)[O-])c2)CN=C1N[N+](=O)[O-]	90.7	8	15	90.2	88.8	?	.	.	.	.	.	.	.
O=c1[nH]c(O)c(N=Nc2ccc(S(=O)(=O)N3CCOCC3)cc2)c(=O)[nH]1	97.2	8	8	96.9	97.9	97.3	.	.	.	.	.	.	.
Cc1c2ccncc2c(C)c2c1[nH]c1ccccc12	92.1	15	18	77.9	153.9*[activator]	128.4	.	-0.2	94.4	76.0	89.3	84.1	72.0
C=CCN1CC[C@]23c4c5ccc(O)c4O[C@H]2C(=O)CC[C@@]3(O)[C@H]1C5	57.0*	5	14	54.2	47.8*	34.1*	.	-0.4	100.7	103.8	101.2	100.4	107.4
COC(=O)C1=CCCN(C)C1	21.1*	1	14	12.9*	15.8*	5.1*	.	-0.7	102.1	100.2	102.4	103.4	96.9
BrCC1C[n+]2c(SCc3ccccc3)nc3sc4c(c3c2O1)CCCC4 (stereo not drawn)	119.1	117*	.	221.4*[activator]	248.6*[activator]	?	.	-0.2	92.7	89.1	91.0	92.7	85.2
CN1C(=O)NC(=O)/C(=C/c2ccc([N+](=O)[O-])o2)C1=O	58.1*	4	.	41.2	88.0	?	88.0*	.	.	.	.	.	.
CCN1CCN(c2cc(N3CCCC3)c(F)cc2[N+](=O)[O-])CC1	121.6	12	17	183.9*[activator]	107.6	111.5	107.6*	-2.1	98.0	61.7*	78.0	78.9	64.4
Cc1c(N=Nc2c(O)n(C)c(=O)n(C)c2=O)c(=O)n(-c2ccccc2)n1C	58.0*	6	12	1.4	64.7	66.3	64.7*	1.4	100.4	99.0	97.6	101.9	92.0
CCSC1=NN1c1cc(C)nc(N)n1	101.9	9	.	96.7	102.4	?	.	.	.	.	.	.	.
CN(C)C(=O)Nc1cccc(OC(=O)N(C)C)c1	98.8	178*	22	107.8	126.2	281.3*[activator]	126.2*	-0.5	97.5	98.8	101.0	100.8	101.2
c1ccc2c(c1)[nH]c1cnccc12	105.4	10	20	109.2	101.2	104.6	.	.	.	.	.	.	.
CN(C)C(=O)Oc1ccc(Cl)c2cccnc12	57.2*	2	11	29.0	75.2	80.1	75.2*	1.0	99.2	100.4	103.0	100.5	102.6
N/C(=N\N=C\c1ccc(O)cc1O)N[N+](=O)[O-]	77.1	12	14	-23.1*	84.3	88.3	84.3*	0.2	96.5	96.1	97.9	100.4	89.5
CCC(=O)N1CC(=O)Nc2ccc(Cl)cc2C1c1ccc(F)cc1 (stereo not drawn)	101.1	14	33	105.4	104.9	101.0	.	.	.	.	.	.	.
COc1ccc(/C=C/C(=O)c2c(O)n(CCC3=CCCCC3)c(=O)[nH]c2=O)cc1OC	99.1	9	.	103.0	97.5	?	.	.	.	.	.	.	.
O=C(Nc1ccccc1)c1cc([N+](=O)[O-])ccc1N1CCNCC1	59.5*	5	12	95.7	89.5	?	89.5*	-1.9	104.5	100.6	104.9	104.0	92.7
COc1cc(C)cc(CN2CC=C(c3ccccc3)CC2)c1O	98.9	10	13	101.4	100.4	?	.	.	.	.	.	.	.
C=Cn1ccnc1P(O)(=S)c1nc(C)c(CCOC(C)=O)s1 (stereo not drawn)	104.9	6	10	104.2	105.2	108.2	.	.	.	.	.	.	.
Cc1cccc(-n2c(-c3ccccc3)nc3ccccc3c2=O)n1	98.0	10	10	94.4	93.0	88.2	.	.	.	.	.	.	.
CCOP(=S)(OCC)SCC(=O)NC(C)(CC)C(=O)O (stereo not drawn)	95.9	11	9	-104.8*	74.4	93.9	74.4*	-0.9	103.9	106.8	107.2	104.6	92.6
CN(C)C(=O)Oc1c(Cl)cc(Cl)c2ccccc12	97.8	16	11	104.2	106.3	99.0	.	.	.	.	.	.	.
O=C(CN1CC=C(c2ccccc2)CC1)Nc1cc(Cl)ccc1Cl	100.2	11	4	101.0	104.5	103.6	.	.	.	.	.	.	.
Cc1ccc(S(=O)(=O)N2CCCCC2)cc1NC(=O)CN1CC=C(c2ccccc2)CC1	142.0*[activator]	14	18	331.8	117.7	121.6	117.7*	0.4	110.5	114.2	109.8	112.3	106.9

From PubChem
